Measurements reported in PubChem BioAssay (EPA / NIEHS).
Records with an inconclusive call do not appear. Calls of active or inactive are those of the source. Rule for the calls: active = hit-call score of the fitted dose curve at least 0.9, where 1 is the maximum; inconclusive = response in the unintended direction; inactive = score below 0.9.

What follows are molecules tested against human Adrenergic, Alpha 2A Receptor (Adra2A), ADRA2A (gene 150) (UniProt P08913) (assay: NVS_GPCR_hAdra2A: NovaScreen (NVS) G Protein-Coupled Receptor Assay for human Adrenergic, Alpha 2A Receptor (Adra2A) (AID 2283257)).
Experimental: NVS_GPCR_hAdra2A is a biochemical, single-readout assay that uses extracted gene-proteins from HT29 in a cell-free assay. Measurements were taken 1 hour after chemical dosing in a 48-well plate.NVS_GPCR_hAdra2A is one of one assay component(s) measured or calculated from the NVS_GPCR_hAdra2A assay. It is designed to make measurements of radioligand binding, a form of binding reporter, as detected with scintillation counting signals by Filter-based radiodetection technology.Data from the assay component NVS_GPCR_hAdra2A was analyzed into 1 assay endpoint. This assay endpoint, NVS_GPCR_hAdra2A, was analyzed in the positive analysis fitting direction relative to DMSO as the negative control and baseline of activity. Using a type of binding reporter, loss-of-signal activity can be used to understand changes in the binding as they relate to the gene ADRA2A. Furthermore, this assay endpoint can be referred to as a primary readout, because the performed assay has only produced 1 assay endpoint. To generalize the intended target to other relatable targets, this assay endpoint is annotated to the gpcr intended target family, where the subfamily is rhodopsin-like receptor.
Binding assays used specific radioligands (tritiated, iodinated) with non-radioactive competitive displacement ligands in agonist or antagonist protocols (as indicated) and various reference compounds and inhibitors to titrate specific binding to receptors and transporters. Most enzyme assays (CYPs, kinases, phosphatases, proteases, HDACs) used recombinant protein and specific substrates (fluorescence mostly, some colorimetric and radioactive) and inhibitors, followed by a biochemical separation of substrate and product. All assays for the biochemical HTS were initially run in duplicate at a single concentration (10 uM for CYP450 assays and 25 uM for all others). […] Each assay was run with positive and negative controls, and concurrent controls on every plate. The follow-up (secondary) screen tested active chemical-pairs in concentration series, as well as a few additional assays not tested in the primary screen, some selected negative inactives, and several cases re-run in the concentration series for confirmatory purposes.

Sequence of human Adrenergic, Alpha 2A Receptor (Adra2A), ADRA2A (gene 150) (P08913 whole entry, looked up): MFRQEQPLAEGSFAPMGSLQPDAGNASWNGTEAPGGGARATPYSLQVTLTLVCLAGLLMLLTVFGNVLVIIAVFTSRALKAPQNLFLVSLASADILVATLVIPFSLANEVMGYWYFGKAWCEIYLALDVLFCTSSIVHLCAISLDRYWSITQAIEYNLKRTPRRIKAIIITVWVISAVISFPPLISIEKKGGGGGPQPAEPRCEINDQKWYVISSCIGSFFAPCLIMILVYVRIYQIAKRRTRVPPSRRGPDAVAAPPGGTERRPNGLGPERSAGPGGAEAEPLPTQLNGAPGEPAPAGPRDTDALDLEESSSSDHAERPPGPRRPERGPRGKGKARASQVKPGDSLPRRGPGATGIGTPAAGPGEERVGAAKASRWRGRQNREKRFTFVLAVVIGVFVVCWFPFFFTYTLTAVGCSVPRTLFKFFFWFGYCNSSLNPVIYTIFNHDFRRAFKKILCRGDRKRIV

AC50, active:
CN(C)c1ccc(C(=C2C=CC(=[N+](C)C)C=C2)c2ccc(N(C)C)cc2)cc1 2.59 µM
Cc1occc1C(=O)Nc1ccc(C(=O)N2CCC(F)(F)/C(=C\C(=O)N3CCC(N4CCCCC4)CC3)c3ccccc32)cc1 3.18 µM
CN(C)C(=O)C1(N2CCCCC2)CCN(CC[C@@]2(c3ccc(Cl)c(Cl)c3)CN(C(=O)c3ccccc3)CCO2)CC1 35.6 µM
CCOC(=O)O[C@H](C)OC(=O)c1ccc2c(c1)cc(C(=O)NC1CCN(C(C)C)CC1)n2Cc1cc(-c2ccc(Cl)s2)on1 6.3 µM
COc1cc(C(=O)NC2CCN(C)CC2)ccc1Nc1ncc2c(n1)N(C1CCCC1)CC(F)(F)C(=O)N2C 14 µM
O=C1c2ccccc2C(=O)N1CCc1noc(-c2ccc(CN3CCCCCC3)s2)n1 0.861 µM
COc1ccc2cc(S(=O)(=O)N[C@H](CC(=O)N[C@H](Cc3ccc(CN4[C@H](C)CCC[C@@H]4C)cc3)C(=O)N(C)C(C)C)c3ccc4c(c3)OCO4)ccc2c1 18.8 µM
Clc1cc(Cl)c2c(c1)N=C1CCCCCN1C2 2.99 µM
NCc1cccc(C2CCN(C(=O)c3ccc(C#Cc4ccccc4F)o3)CC2)c1 25 µM

outcome, inactive:
CCN(Cc1cccnc1)C(=O)c1cccc(Cl)c1[C@]1(C)C(=O)N(Cc2ccc(OC)cc2OC)c2ccc(Cl)cc21
